Measured values as given in the supplement of paper PMC11732987, “Enantioselective OTUD7B fragment discovery through chemoproteomics screening and high-throughput optimisation” (Communications Chemistry, 2025).

Tests used:
Assay in all cases: log2 ratio of Biotin-Ahx-Ub-VS probe labelling (fragment/DMSO); higher = less target engagement (more negative = stronger competition), active = hit call of the paper (q ≤ 0.05, log2 ratio ≤ -1)
Settings in all cases: compound concentration: 200 uM; treatment time: 3 h
USP19 = biological target: T1, USP19 (UniProt O94966)
T1 sequence (whole entry): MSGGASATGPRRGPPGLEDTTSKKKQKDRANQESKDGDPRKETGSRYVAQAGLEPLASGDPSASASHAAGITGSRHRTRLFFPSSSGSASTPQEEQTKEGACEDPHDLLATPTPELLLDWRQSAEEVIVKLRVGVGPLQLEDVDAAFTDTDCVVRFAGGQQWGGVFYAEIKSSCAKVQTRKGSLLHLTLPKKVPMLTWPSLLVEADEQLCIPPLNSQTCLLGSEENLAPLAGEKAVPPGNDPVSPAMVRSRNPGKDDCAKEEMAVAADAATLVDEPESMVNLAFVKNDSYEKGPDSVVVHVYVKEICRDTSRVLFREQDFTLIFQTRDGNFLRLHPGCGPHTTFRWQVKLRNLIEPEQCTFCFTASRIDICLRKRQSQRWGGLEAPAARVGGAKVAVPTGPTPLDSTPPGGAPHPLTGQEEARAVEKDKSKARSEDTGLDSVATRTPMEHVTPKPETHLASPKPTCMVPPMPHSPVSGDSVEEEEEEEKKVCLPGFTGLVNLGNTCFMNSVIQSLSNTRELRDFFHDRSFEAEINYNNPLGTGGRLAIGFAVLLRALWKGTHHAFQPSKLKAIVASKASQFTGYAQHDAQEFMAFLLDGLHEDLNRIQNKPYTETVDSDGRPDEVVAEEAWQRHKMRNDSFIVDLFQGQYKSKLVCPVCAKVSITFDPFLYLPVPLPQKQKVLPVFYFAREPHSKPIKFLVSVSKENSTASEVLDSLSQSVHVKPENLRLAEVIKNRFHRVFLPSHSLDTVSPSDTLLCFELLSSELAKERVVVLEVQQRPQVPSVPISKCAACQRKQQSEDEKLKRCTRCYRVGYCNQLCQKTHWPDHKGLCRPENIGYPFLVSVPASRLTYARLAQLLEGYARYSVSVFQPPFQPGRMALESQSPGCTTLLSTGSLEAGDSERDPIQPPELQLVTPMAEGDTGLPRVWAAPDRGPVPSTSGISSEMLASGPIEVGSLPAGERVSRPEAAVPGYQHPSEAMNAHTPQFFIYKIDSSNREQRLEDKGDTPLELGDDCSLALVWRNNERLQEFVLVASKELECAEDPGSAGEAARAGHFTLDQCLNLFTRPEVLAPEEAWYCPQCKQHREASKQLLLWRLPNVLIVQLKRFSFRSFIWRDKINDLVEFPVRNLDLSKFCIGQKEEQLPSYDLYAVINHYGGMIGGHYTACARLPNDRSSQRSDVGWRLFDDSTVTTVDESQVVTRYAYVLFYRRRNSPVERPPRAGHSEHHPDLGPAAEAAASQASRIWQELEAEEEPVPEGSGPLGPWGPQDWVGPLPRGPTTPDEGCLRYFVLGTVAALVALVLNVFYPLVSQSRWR
In short: (§1)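 Labelled DUBs from HEK293T lysate were NeutrAvidin-enriched, digested with LysC and trypsin, and run by diaPASEF LC-MS/MS. Before that, each 495 µg sample in Tris/CHAPS/IGEPAL buffer with protease inhibitors was treated in triplicate with fragment at 200 µM or vehicle for 3 h, then with Biotin-Ahx-Ub-VS at 0.5 µM final for 1 h. Values are average log2 ratios of fragment over vehicle by unpaired t-test, based on global-median-normalised Spectronaut label-free quantities from proteins with ≥2 unique peptides.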

USP24 = USP24 (UniProt Q9UPU5)
USP24, sequence (Q9UPU5 whole entry): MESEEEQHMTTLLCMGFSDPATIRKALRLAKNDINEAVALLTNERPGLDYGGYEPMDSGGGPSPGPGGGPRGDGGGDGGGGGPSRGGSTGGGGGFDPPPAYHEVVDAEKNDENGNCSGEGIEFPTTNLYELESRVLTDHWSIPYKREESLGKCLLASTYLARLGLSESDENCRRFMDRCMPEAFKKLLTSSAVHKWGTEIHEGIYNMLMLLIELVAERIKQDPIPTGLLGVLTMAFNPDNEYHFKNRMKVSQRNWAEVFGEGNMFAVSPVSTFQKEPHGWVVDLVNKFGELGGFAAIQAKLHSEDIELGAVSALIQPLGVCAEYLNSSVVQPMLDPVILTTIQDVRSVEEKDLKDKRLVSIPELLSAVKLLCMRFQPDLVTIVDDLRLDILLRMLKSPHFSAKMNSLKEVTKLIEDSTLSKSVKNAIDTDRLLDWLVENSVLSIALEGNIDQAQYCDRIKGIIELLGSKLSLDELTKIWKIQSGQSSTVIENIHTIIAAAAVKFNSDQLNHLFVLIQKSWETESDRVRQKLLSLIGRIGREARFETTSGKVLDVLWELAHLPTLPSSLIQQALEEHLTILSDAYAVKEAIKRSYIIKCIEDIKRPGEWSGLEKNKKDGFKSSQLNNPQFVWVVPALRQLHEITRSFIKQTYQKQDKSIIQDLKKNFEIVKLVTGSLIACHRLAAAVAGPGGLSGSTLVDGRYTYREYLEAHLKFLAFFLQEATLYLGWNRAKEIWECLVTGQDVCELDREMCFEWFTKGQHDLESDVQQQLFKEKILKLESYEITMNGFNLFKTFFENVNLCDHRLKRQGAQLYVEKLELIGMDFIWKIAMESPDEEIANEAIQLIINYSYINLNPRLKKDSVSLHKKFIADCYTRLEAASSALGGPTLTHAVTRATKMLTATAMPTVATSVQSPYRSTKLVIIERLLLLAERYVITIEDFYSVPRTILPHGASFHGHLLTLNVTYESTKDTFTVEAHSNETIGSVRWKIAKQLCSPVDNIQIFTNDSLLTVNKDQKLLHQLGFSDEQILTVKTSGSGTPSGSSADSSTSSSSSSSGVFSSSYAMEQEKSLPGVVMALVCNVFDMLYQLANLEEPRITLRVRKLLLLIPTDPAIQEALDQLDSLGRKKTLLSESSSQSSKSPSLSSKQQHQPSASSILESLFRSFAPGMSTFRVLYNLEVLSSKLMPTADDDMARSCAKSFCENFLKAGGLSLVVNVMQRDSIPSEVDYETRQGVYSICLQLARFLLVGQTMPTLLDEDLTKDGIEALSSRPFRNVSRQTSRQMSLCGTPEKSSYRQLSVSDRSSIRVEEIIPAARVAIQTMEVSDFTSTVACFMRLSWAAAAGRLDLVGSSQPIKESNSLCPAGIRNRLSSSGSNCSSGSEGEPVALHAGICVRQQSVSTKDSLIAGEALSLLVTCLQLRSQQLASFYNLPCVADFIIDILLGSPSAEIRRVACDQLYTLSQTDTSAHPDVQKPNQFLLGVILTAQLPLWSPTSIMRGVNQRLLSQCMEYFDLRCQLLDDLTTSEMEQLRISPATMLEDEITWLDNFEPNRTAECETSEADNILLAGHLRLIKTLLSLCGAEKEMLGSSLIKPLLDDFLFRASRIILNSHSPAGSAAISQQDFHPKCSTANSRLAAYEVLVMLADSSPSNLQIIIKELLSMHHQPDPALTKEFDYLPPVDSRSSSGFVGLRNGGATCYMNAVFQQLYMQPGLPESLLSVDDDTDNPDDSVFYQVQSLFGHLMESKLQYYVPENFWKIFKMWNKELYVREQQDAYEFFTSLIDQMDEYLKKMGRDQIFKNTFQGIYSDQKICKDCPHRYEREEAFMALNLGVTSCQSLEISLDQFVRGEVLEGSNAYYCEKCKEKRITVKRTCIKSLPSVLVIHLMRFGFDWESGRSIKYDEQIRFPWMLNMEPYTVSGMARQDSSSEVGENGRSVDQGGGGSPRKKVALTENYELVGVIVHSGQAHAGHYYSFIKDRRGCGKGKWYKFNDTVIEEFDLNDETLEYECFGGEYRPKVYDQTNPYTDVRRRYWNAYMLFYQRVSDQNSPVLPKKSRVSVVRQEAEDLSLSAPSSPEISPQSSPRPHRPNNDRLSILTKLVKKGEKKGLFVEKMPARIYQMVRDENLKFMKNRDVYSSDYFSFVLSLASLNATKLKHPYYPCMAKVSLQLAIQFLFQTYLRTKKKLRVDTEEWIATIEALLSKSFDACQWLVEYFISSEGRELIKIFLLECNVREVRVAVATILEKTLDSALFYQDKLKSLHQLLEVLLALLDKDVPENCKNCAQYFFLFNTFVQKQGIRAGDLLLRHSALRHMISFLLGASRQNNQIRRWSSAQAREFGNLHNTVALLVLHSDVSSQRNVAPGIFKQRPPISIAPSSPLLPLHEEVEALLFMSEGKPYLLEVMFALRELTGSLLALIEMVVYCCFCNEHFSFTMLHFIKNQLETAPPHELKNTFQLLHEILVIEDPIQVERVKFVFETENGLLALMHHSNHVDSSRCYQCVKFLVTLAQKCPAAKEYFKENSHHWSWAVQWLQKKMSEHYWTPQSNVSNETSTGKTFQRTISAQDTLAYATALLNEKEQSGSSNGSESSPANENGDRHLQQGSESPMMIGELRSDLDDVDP
In short: as §1

USP25 = biological target: T2, USP25 (UniProt Q9UHP3)
T2 sequence (whole entry): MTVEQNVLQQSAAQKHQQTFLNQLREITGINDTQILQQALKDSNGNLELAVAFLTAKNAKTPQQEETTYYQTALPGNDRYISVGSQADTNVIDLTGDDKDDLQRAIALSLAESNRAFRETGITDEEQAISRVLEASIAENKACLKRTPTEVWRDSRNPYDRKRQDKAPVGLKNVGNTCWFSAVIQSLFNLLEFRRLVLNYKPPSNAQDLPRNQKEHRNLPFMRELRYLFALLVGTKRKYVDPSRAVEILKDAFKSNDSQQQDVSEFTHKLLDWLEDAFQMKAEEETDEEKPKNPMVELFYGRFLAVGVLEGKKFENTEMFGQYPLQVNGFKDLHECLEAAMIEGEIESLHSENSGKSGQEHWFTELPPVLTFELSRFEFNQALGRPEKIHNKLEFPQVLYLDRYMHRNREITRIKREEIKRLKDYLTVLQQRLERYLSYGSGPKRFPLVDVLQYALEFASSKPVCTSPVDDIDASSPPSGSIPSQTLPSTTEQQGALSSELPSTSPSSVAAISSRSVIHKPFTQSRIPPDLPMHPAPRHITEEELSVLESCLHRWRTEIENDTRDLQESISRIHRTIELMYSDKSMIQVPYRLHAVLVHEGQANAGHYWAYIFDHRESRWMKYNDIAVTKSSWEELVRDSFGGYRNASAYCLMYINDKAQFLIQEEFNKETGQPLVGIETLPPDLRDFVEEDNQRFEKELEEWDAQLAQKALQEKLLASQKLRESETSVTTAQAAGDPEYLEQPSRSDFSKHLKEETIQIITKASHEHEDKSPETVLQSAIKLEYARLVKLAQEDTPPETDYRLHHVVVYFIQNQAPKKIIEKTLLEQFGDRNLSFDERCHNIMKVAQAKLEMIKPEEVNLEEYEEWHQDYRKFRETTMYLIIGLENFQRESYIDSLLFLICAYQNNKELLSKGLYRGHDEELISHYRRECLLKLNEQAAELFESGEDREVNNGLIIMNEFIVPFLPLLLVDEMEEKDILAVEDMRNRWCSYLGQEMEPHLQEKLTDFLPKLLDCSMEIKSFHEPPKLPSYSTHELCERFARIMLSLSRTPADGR
In short: as §1

USP28 = biological target: T3, USP28 (UniProt Q96RU2)
T3 sequence (whole entry): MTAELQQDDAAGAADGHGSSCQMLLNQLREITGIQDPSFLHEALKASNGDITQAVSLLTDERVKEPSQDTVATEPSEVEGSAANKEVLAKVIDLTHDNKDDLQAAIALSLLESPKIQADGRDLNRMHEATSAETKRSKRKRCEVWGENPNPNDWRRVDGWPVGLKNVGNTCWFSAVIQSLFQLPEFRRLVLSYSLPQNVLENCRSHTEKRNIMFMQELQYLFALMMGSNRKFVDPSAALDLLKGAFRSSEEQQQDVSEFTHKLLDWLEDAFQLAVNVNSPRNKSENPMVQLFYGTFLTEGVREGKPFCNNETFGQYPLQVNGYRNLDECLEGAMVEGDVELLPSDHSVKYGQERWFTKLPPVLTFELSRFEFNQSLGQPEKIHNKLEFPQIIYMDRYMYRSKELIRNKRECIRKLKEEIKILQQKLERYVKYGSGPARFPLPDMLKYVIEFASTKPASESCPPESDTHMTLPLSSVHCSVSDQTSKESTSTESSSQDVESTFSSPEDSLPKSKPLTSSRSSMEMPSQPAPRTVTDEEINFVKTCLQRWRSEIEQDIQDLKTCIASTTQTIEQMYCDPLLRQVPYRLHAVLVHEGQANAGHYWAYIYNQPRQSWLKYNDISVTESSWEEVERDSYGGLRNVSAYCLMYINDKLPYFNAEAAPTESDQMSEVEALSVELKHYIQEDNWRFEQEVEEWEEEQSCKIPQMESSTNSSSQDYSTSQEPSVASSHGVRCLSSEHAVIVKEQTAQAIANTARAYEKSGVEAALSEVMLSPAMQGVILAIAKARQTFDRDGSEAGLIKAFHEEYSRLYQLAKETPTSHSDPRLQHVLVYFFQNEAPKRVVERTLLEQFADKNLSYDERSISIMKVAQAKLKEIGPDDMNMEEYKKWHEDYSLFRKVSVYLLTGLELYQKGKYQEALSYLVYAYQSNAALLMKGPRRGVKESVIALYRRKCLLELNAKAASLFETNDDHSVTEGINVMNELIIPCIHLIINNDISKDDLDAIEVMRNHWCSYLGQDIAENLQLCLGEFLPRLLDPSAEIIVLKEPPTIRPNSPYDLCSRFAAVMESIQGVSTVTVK
In short: as §1

Measured: log2 ratio of Biotin-Ahx-Ub-VS probe labelling

Cl.O=C(CCl)N[C@H]1C[C@@H](n2cccn2)C1
inactive: USP19 -0.157 | USP24 -0.464 | USP25 -0.201 | USP28 -0.188
